Reference: PubChem BioAssay (Tox21)
Results filed as inconclusive are left out. Entries that show only a call come without a potency. Activity calls are given as the source filed them. Calls come from the whole dose curve.

Target: Muscarinic acetylcholine receptor M1 (Homo sapiens) (UniProt P11229)
Experiment: Cholinergic receptor muscarinic 1 (CHRM1) small molecule agonists, cell-based qHTS assay (AID 1963589); note: nearly all actives have a fitted effect of over 35% in size
Details: CHRM1-CHO cells, agonist mode, calcium flux fluorescence; series mostly up to 76.8 µM
How it was run: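 Homogeneous fluorescence calcium flux, agonist mode. Human M1-expressing CHO cells; compound dosed at 15 concentrations, three independent runs; signal sampled every 1 sec.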

Sequence of Muscarinic acetylcholine receptor M1 (Homo sapiens) (P11229 whole entry, looked up): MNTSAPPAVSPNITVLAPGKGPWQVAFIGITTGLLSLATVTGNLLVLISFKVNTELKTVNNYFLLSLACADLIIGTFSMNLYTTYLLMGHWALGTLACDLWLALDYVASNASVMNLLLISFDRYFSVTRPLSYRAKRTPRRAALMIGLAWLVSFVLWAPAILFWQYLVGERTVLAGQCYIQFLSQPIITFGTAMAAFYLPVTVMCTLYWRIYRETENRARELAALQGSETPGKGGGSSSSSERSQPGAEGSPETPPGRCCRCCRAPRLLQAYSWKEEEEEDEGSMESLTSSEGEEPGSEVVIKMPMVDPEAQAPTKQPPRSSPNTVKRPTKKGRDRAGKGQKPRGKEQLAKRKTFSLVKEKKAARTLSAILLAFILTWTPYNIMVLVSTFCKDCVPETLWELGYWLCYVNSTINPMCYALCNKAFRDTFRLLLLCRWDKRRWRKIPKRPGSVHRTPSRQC

| SMILES | Potency |
| --- | --- |
| N#CC(c1ccccc1)c1ccccc1 | inactive |
| O=C(Cl)OCCOCCOC(=O)Cl | inactive |
| CCN(CC)C(=O)C(C)Oc1cccc2ccccc12 (configuration not stated) | inactive |
| CN(C)CCC#N | inactive |
| CCN(CCO)CCO | inactive |
| O=C(NCO)NCO | inactive |
| Nc1c(Br)cc([N+](=O)[O-])cc1[N+](=O)[O-] | inactive |
| Cc1cccc(N)c1N | inactive |
| CC(C)C(=O)OCC(C)(C)C(OC(=O)C(C)C)C(C)C (configuration not stated) | inactive |

System: not listed separately
Experiment: cAMP Responsive Elements (CRE) small molecule agonists, cell-based qHTS assay (AID 1963590)
Details: CRE-bla HEK293T, beta-lactamase FRET ratio, 3 h; series mostly up to 92.4 µM
How it was run: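 HEK 293T cells stably bearing CRE-bla were plated at 2,000 cells per well and rested 18 h. Compounds, positive controls or DMSO were added for 3 h at 37 C. LiveBLAzer B/G substrate was then loaded for 2 h at room temperature.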

| SMILES | Potency |
| --- | --- |
| N#CCCO | inactive |
| C=CCSSCC=C | inactive |
| N#Cc1ccc(Cl)cc1 | inactive |
| C=CCc1cc(OC)c2c(c1)OCO2 | inactive |
| c1ccc(-c2cccc(-c3ccccc3)c2)cc1 | inactive |
| c1ccc(NNc2ccccc2)cc1 | inactive |
| OCCSSCCO | inactive |
| CCN | inactive |
| N#Cc1ccc(O)cc1 | inactive |
| NCCOS(=O)(=O)O | inactive |
| O=NN(c1ccccc1)c1ccccc1 | inactive |
| COC(=O)Nc1cccc(OC(=O)Nc2cccc(C)c2)c1 | inactive |
| CC(Br)C(=O)O (configuration not stated) | inactive |
| ClC(Cl)(Cl)Br | inactive |
| CCN(CC)Cc1nccn1-c1ccc([N+](=O)[O-])cc1C(=O)c1ccccc1Cl | inactive |
| Cl/C=C/CCl | inactive |
| CCCCCCCCSC(=O)Oc1cc(Cl)nnc1-c1ccccc1 | inactive |
| Cc1ccc(N)cc1N | inactive |
| [O-][Cl+]O | inactive |
| OCCOc1ccccc1 | inactive |
| O=C(CCN1CC1)OCC(CO)(COC(=O)CCN1CC1)COC(=O)CCN1CC1 | inactive |
| CC(C)(C)C(O)(CCc1ccc(Cl)cc1)Cn1cncn1 (configuration not stated) | inactive |
| CC1COC2(c3ccccc3Cl)c3cc(Cl)ccc3NC(=O)CN12 (configuration not stated) | inactive |
